According to PubChem BioAssay (EPA / NIEHS):
Inconclusive results are not listed. Active and inactive are the calls of the source. How the source made its calls: active means hit-call score of the fitted dose curve at least 0.9, where 1 is the maximum; inconclusive means response in the unintended direction; inactive means score below 0.9.

These compounds were tested on sulfotransferase (SULT2A), SULT2A1 (gene 6822) (assay: CLD_SULT2A_24hr: CellzDirect (CLD) Gene Expression Assay for sulfotransferase (SULT2A) at 24 hours (AID 2283694)).
Protocol: CLD_24hr is a cell-based, multiplexed-readout assay that uses hepatocyte, a human liver primary cell, with measurements taken at 24 hours after chemical dosing in a 96-well plate.CLD_SULT2A_24hr is one of 16 assay component(s) measured or calculated from the CLD_24hr assay. It is designed to make measurements of mRNA induction, a form of inducible reporter, as detected with chemiluminescence signals by Quantitative Nuclease Protection Assay (qNPA) technology.Data from the assay component CLD_SULT2A_24hr was analyzed at the endpoint, CLD_SULT2A_24hr, in the positive analysis fitting direction relative to DMSO as the negative control and baseline of activity. Using a type of inducible reporter, gain-of-signal activity can be used to understand changes in the reporter gene as they relate to the gene SULT2A1. Furthermore, this assay endpoint can be referred to as a primary readout. To generalize the intended target to other relatable targets, this assay endpoint is annotated to the transferase intended target family, where subfamily is sulfotransferase.
Human hepatocyte cultures were treated daily for two consecutive days with fresh dosing solutions containing appropriate concentrations of the 320 ToxCast chemicals (chemical identities were blinded to CellzDirect and other ToxCast collaborators), vehicle control (0.2% DMSO), and positive control inducers as summarized in Table 1. Due to the large number of treatment groups and chemicals examined, the ToxCast chemicals were divided into two groups (spanning two independent cultures of hepatocytes from separate donor preparations (Hu778: ToxCast plates 1 and 2; Hu776: ToxCast plates 3 and 4). Each preparation of human hepatocyte cultures was treated with respective vehicle control, medium only control, set of six positive controls/reference chemicals for the five hepatic receptor pathways, and a subset of eight of the ToxCast chemicals (indoxacarb, pyrithiobac-sodium, norflurazon, cyhalofop-butyl, methomyl, thiram, acetochlor, and propiconazole). These replicate data, coupled with internal replicates designed within the blinded ToxCast chemical library, provided additional data to evaluate interindividual differences between hepatocyte preparations and their potential impact on chemical profiles.Cell morphology and integrity were evaluated using phase-contrast microscopy as an indicator of hepatocyte cell health (Tyson & Green, 1987). Cultures for each treatment group (i.e., media, vehicle [0.2% DMSO], positive control inducers [multiple concentrations], and the ToxCast chemicals [multiple concentrations]) were observed and cell morphology was assessed relative to vehicle control cultures at each harvest time point (0, 6, 24, or 48 h). […] Images were evaluated at the conclusion of the study to assess changes in cell integrity and account for the effects of chemical exposure on uncharacteristic changes in concentration-dependent gene expression profiles. The results from these determinations of apparent cytotoxicity were annotated (yes/no) alongside the corresponding qNPA data for reference.At the conclusion of each treatment period, hepatocyte cultures (96-well) were washed with 1 volume of HBSS, lysed by addition of 25 ul ArrayPlate lysis buffer (HTG, Tucson, AZ), and 70 ul/well of Denaturation Oil, denatured by incubation at 95C for 10 min, and frozen at approximately -70C until analysis by nuclease protection assay (qNPA) (Roberts et al., 2007). For qNPA analysis, cell lysates were thawed at 50C for approximately 30 min, qNPA probes were added, and samples were incubated at 95C for 10 min to begin the detection process by denaturing the target RNA, dissociating the duplexes and secondary structure hybridization. At the conclusion of the hybridization period, S1 nuclease reagent was added to each sample to digest all nonprotected nucleotides at 50C for 60-90 min. […]

Q: For c1ccc(Nc2ccccc2)cc1, which outcome is on record?
A: inactive

Q: For CCOC(=O)C(C)Oc1ccc(Oc2nc3ccc(Cl)cc3o2)cc1 (stereo not given), which outcome is on record?
A: inactive

Q: With Oc1ccc(C(c2ccc(O)cc2)C(Cl)(Cl)Cl)cc1 as the compound, how does the outcome read?
A: inactive

Q: For Cc1nn(C)c(Oc2ccccc2)c1C=NOCc1ccc(C(=O)OC(C)(C)C)cc1, which outcome is on record?
A: inactive

Q: How did the outcome turn out when OB(O)O was run?
A: inactive

Q: With O=C(Nc1ccc([N+](=O)[O-])cc1Cl)c1cc(Cl)ccc1O as the compound, how does the outcome read?
A: inactive

Q: Which outcome does the source give for N#CSCSc1nc2ccccc2s1 here?
A: inactive

Q: For CCC(C)OC(=O)N1CCCCC1CCO (stereo not given), which outcome is on record?
A: inactive

Q: How did the outcome turn out when C#CCOC(=O)[C@@H](C)Oc1ccc(Oc2ncc(Cl)cc2F)cc1 was run?
A: inactive

Q: COC(=O)c1ccccc1S(=O)(=O)NC(=O)Nc1nc(OC(F)F)cc(OC(F)F)n1 was tested. Which outcome did it give?
A: inactive

Q: For CCCCCCC(C)OC(=O)COc1nc(F)c(Cl)c(N)c1Cl (stereo not given), which outcome is on record?
A: inactive

Q: How did the outcome turn out when COC(=O)c1ccccc1C(=O)O was run?
A: inactive

Q: O=C(O)C1(C(=O)Nc2ccc(Cl)cc2Cl)CC1 was tested. Which outcome did it give?
A: inactive

Q: With CN(C)C(=O)Nc1ccc(Cl)c(Cl)c1 as the compound, how does the outcome read?
A: inactive

Q: How did the outcome turn out when CCCCC(CC)CN1C(=O)C2C3C=CC(C3)C2C1=O (stereo not given) was run?
A: inactive

Q: How did the outcome turn out when CCCCCOC(=O)COc1cc(N2C(=O)C3=C(CCCC3)C2=O)c(F)cc1Cl was run?
A: inactive

Q: Which outcome does the source give for CCCCOCCOCCOCc1cc2c(cc1CCC)OCO2 here?
A: inactive

Q: With CCOC(=O)[C@H](C)Oc1ccc(Oc2nc3ccc(Cl)cc3o2)cc1 as the compound, how does the outcome read?
A: inactive

Q: For CCCCOC(=O)[C@@H](C)Oc1ccc(Oc2ccc(C(F)(F)F)cn2)cc1, which outcome is on record?
A: inactive

Q: For COC(=O)CSc1cc(N=c2sc(=O)n3n2CCCC3)c(F)cc1Cl, which outcome is on record?
A: inactive

Q: For CCCCOC(=O)C(C)Oc1ccc(Oc2ccc(C(F)(F)F)cn2)cc1 (stereo not given), which outcome is on record?
A: inactive

Q: How did the outcome turn out when CCOC(=O)NCCOc1ccc(Oc2ccccc2)cc1 was run?
A: inactive

Q: For CCCCC(CC)COC(=O)c1ccccc1C(=O)O (stereo not given), which outcome is on record?
A: inactive

Q: CCOC(=O)C(C)Oc1ccc(Oc2cnc3cc(Cl)ccc3n2)cc1 (stereo not given) was tested. Which outcome did it give?
A: inactive

Q: How did the outcome turn out when CCCN(CCC)c1c([N+](=O)[O-])cc(C(F)(F)F)c(N)c1[N+](=O)[O-] was run?
A: inactive

Q: How did the outcome turn out when CC(C)(c1ccc(O)cc1)c1ccc(O)cc1 was run?
A: inactive

Q: COC(=O)c1cccc(C)c1S(=O)(=O)NC(=O)Nc1nc(OCC(F)(F)F)nc(N(C)C)n1 was tested. Which outcome did it give?
A: inactive

Q: Which outcome does the source give for COC(=O)c1c(Cl)nn(C)c1S(=O)(=O)NC(=O)Nc1nc(OC)cc(OC)n1 here?
A: inactive

Q: With CCCN(CCC)C(=O)SCC as the compound, how does the outcome read?
A: inactive

Q: Which outcome does the source give for CCCOC(=O)c1ccc(C(=O)OCCC)nc1 here?
A: inactive

Q: Which outcome does the source give for COCCO here?
A: inactive

Q: With CSC(=O)c1cccc2nnsc12 as the compound, how does the outcome read?
A: inactive

Q: For CCCOC(=O)NCCCN(C)C, which outcome is on record?
A: inactive

Q: For COc1c(Cl)ccc(Cl)c1C(=O)O, which outcome is on record?
A: inactive

Q: With CC(C)(C)[C@@H](O)[C@@H](Cc1ccc(Cl)cc1)n1cncn1 as the compound, how does the outcome read?
A: inactive
